Compound activity (PubChem BioAssay)
SKKanGAS inh: inhibitors of SKKanGAS S. pyogenes growth in kanamycin (SK-promoter or general growth effect). BacTiter-Glo, 6 h. inhibition, % at 7.5 µM. 300,000 compounds, 1.3% hits. AID 1662;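 active = mean replicate score, as percent of positive control median, at least 50; inconclusive = mean below 50 but one replicate at or above 50; inactive = mean and every replicate below 50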;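 also: strain carries kanamycin resistance gene driven by streptokinase promoter and grows in 40 µg/ml kanamycin; loss of luminescence reflects streptokinase promoter inhibition or plain growth inhibition; 0% = median of DMSO wells and 100% = positive control at its reference dose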
PfHsp90 set2: reduces growth (ATP signal) of yeast expressing P. falciparum Hsp90 | inhibition, % at 9.4 µM | S. cerevisiae expressing PfHsp90, BacTiter-Glo ATP, 48 h; yeast lacking PDR1 and PDR3 efflux regulators | 310,000 compounds, 0.32% hits;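 active = every replicate shows inhibition above about 80%, whatever the replicate mean, limit read from the data; inconclusive = mean inhibition reaches the set limit but some replicate falls short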;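 also: 0% = DMSO neutral controls and 100% = 20 µM radicicol positive controls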
tim23-1 inh: growth inhibitors of tim23-1 mutant yeast; AID 463212; 330,000 compounds, 1.3% hits; inhibition, % at 20 µM; S. cerevisiae tim23-1 growth, BacTiter-Glo luminescence, 24 h;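 active = growth inhibition of the mutant yeast at or above 50%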;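 also: temperature-sensitive mutant grown at 25 °C; plate controls were DMSO-treated mutant yeast for no effect and medium wells lacking yeast for full effect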
tim10-1 inh: inhibits growth of tim10-1 mutant yeast; S. cerevisiae tim10-1 ts strain growth, BacTiter-Glo, 24 h; inhibition, % at 20 µM; 330,000 compounds, 2.2% hits; AID 463190;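 active = inhibition of at least 40%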;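 also: mutant grown at 25 °C; 0% = DMSO wells with yeast and 100% = wells holding no yeast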
V-ATPase pH: regulators of yeast V-ATPase proton transport; S. cerevisiae, pHLuorin cytosolic pH fluorescence; 350,000 compounds, 0.37% hits; response, % at 10 µM; in the data active = response mostly above about 7.3%, no sharp cut-off; inactive = mostly below about 5.4%; also: actives read high
TIM10 inh: growth inhibitors of TIM10 yeast strain; 330,000 compounds, 1.4% hits; S. cerevisiae TIM10 strain growth, BacTiter-Glo luminescence, 24 h; inhibition, % at 10 µM; AID 463195;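 active = inhibition of 40% or more at the single tested concentration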;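 also: wild-type TIM10 isogenic control strain grown at permissive 25 °C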
tim10-1 confirm: confirmation of tim10-1 mutant yeast growth inhibitors; shares compounds with tim10-1 inh; S. cerevisiae tim10-1 ts strain growth, BacTiter-Glo, 24 h; inhibition, % at 20 µM; 7,400 compounds, 56% hits; AID 463213;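 active = inhibition of yeast growth at or above a set limit in either of two repeat tests at 20 µM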;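 also: tim10-1 mutant grown at permissive 25 °C to find synthetic lethal compounds; 0% = DMSO yeast wells and 100% = medium wells without yeast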
* marks the source's active call; other numbers are inactive results. An excerpt weighted towards active compounds, which were near 4.6% of everything screened.

How did C[C@]12C(=O)N(c3ccccc3)C(=O)N1[C@@H]1c3ccccc3OC[C@@H]1[C@H]2c1ccccc1 do in these assays?
SKKanGAS inh: 5; PfHsp90 set2: -3; tim23-1 inh: 29; tim10-1 inh: 21; V-ATPase pH: -2; TIM10 inh: 12

Results for O=C(NCCN1CCCC(O)C1)c1cc(COc2cccc(C(F)(F)F)c2)on1 (stereo not drawn) ?
V-ATPase pH: -1

How did CC1CCC(NC(=O)c2cc3c(=O)n(C)c4ccccc4c3n2C)CC1 (stereo not drawn) do in these assays?
SKKanGAS inh: -6; tim23-1 inh: 27; tim10-1 inh: 40*; V-ATPase pH: 0; TIM10 inh: 21; tim10-1 confirm: 29

Results for O=C(Nc1cccc2cccnc12)c1ccc2c(c1)OCCO2 ?
SKKanGAS inh: 8; PfHsp90 set2: 1; tim23-1 inh: 41; tim10-1 inh: 41*; V-ATPase pH: -1; TIM10 inh: 12; tim10-1 confirm: 30

How did COc1cc(C)ccc1OCc1cc(C(=O)N2CCC(c3ccc(F)cc3)C2)no1 (stereo not drawn) do in these assays?
SKKanGAS inh: 14; PfHsp90 set2: -5; tim23-1 inh: 33; tim10-1 inh: 41*; V-ATPase pH: 4; TIM10 inh: 19; tim10-1 confirm: 27*

How did C=C1CCC[C@]2(C)C[C@H]3OC(=O)C(CNCCN(CC)CC)[C@H]3CC12 (stereo partly drawn) do in these assays?
SKKanGAS inh: -3; PfHsp90 set2: -3; tim23-1 inh: 30; tim10-1 inh: 52*; V-ATPase pH: 0; TIM10 inh: 18; tim10-1 confirm: 48*

What do the screens show for `CN(C)CCCN(C(=O)c1ccc(Br)s1)c1nc2cc3c(cc2s1)OCO3`?
SKKanGAS inh: 6; PfHsp90 set2: 20; tim23-1 inh: 23; tim10-1 inh: 27; V-ATPase pH: 1; TIM10 inh: 2

Results for Cc1cccc(Nc2nc(N)c([N+](=O)[O-])c(N3CCN(C)CC3)n2)c1 ?
SKKanGAS inh: 4; PfHsp90 set2: -10; tim23-1 inh: -3; tim10-1 inh: 11; V-ATPase pH: -7; TIM10 inh: 1

What do the screens show for `Cc1c(C(=O)N2CCc3ccccc3C2)oc2ccc(S(=O)(=O)N3CCCCCC3)cc12`?
SKKanGAS inh: 9; PfHsp90 set2: -2; tim23-1 inh: 36; tim10-1 inh: 43*; V-ATPase pH: 0; TIM10 inh: 21; tim10-1 confirm: 22

What do the screens show for `Cc1ccccc1-c1nc(CS(=O)CC(=O)NCCc2ccc(Cl)cc2)c(C)o1` (stereo not drawn)?
SKKanGAS inh: -5; PfHsp90 set2: 3; tim23-1 inh: 26; tim10-1 inh: 44*; V-ATPase pH: -2; TIM10 inh: 7; tim10-1 confirm: -7

What do the screens show for `O=C(CNc1cccc2ccccc12)N/N=C/C(Br)=C/c1ccccc1`?
SKKanGAS inh: -9; PfHsp90 set2: 2; tim23-1 inh: 48; tim10-1 inh: 41*; V-ATPase pH: 0; TIM10 inh: 36; tim10-1 confirm: 31*

What do the screens show for `CC(C)(C)CC(=O)NC(=S)NCCc1ccccc1`?
SKKanGAS inh: -6; PfHsp90 set2: -23; tim23-1 inh: 38; tim10-1 inh: 37; V-ATPase pH: 1; TIM10 inh: 29

How did COC(=O)C1=C(C)OC(N)=C(C#N)C1c1c(C)nn(-c2ccccc2)c1Cl (stereo not drawn) do in these assays?
SKKanGAS inh: -1; PfHsp90 set2: 17; tim23-1 inh: 43; tim10-1 inh: 40*; V-ATPase pH: 2; TIM10 inh: 36; tim10-1 confirm: 33*

Results for COc1cccc(Oc2nc(-c3ccccc3O)nc3ccccc23)c1 ?
SKKanGAS inh: -4; PfHsp90 set2: -5; tim23-1 inh: -3; tim10-1 inh: 11; V-ATPase pH: 1; TIM10 inh: -1

What do the screens show for `Cc1cccc(CCN=c2c([N+](=O)[O-])nn(-c3ccccc3)n2O)c1`?
SKKanGAS inh: 17; PfHsp90 set2: -20; tim23-1 inh: 19; tim10-1 inh: 40; V-ATPase pH: 1; TIM10 inh: 26

What do the screens show for `Cc1ccc2oc(C(=O)N3CCN(Cc4ncccc4C)CC3)c(C)c2c1`?
SKKanGAS inh: 13; PfHsp90 set2: 10; tim23-1 inh: 40; tim10-1 inh: 41*; V-ATPase pH: 2; TIM10 inh: 27; tim10-1 confirm: 18

What do the screens show for `O=C(c1cc(COc2ccc(F)c(F)c2)on1)N1CCN(C2CCCCC2)C(=O)C1`?
SKKanGAS inh: 2; PfHsp90 set2: -23; tim23-1 inh: 33; tim10-1 inh: 40*; V-ATPase pH: -1; TIM10 inh: -18; tim10-1 confirm: -29

What do the screens show for `Oc1[nH]c2c(Cl)cc(Cl)cc2c1N=NC(=S)NCC1CCCO1` (stereo not drawn)?
SKKanGAS inh: 95*; PfHsp90 set2: -28; tim23-1 inh: 32; tim10-1 inh: 46*; V-ATPase pH: -2; TIM10 inh: 25; tim10-1 confirm: 20

Results for COc1ccccc1CNC(=O)COC(=O)COc1ccccc1Cc1ccccc1 ?
SKKanGAS inh: 23; PfHsp90 set2: 9; tim23-1 inh: 4; tim10-1 inh: -4; V-ATPase pH: 2; TIM10 inh: 1

How did COc1ccc(S(=O)(=O)Cc2ccc(C(=O)NC3CCCCCC3)o2)cc1 do in these assays?
SKKanGAS inh: 2; PfHsp90 set2: 33; tim23-1 inh: 22; tim10-1 inh: 22; V-ATPase pH: -5; TIM10 inh: -2

Results for O=[N+]([O-])c1ccc(Nc2nc(N3CCOCC3)nc(N3CCOCC3)n2)cc1 ?
SKKanGAS inh: 3; PfHsp90 set2: -17; tim23-1 inh: 19; tim10-1 inh: 14; V-ATPase pH: 0; TIM10 inh: 13

How did CC1=Nc2cc(C(=O)N3CCCCC3)ccc2Sc2ccc(C)cc21 do in these assays?
SKKanGAS inh: 8; PfHsp90 set2: 20; tim23-1 inh: 32; tim10-1 inh: 45*; V-ATPase pH: 1; TIM10 inh: 10; tim10-1 confirm: 0

Results for N/C(=N\OC(=O)c1ccc(Cl)cc1)c1ccc(Cl)cc1 ?
SKKanGAS inh: -5; PfHsp90 set2: 7; tim23-1 inh: 23; tim10-1 inh: 43*; V-ATPase pH: 0; TIM10 inh: 12; tim10-1 confirm: 34*

How did Cc1nc(NCc2cccnc2)c2c3c(sc2n1)CCCC3 do in these assays?
SKKanGAS inh: 5; PfHsp90 set2: 19; tim23-1 inh: 16; tim10-1 inh: 45*; V-ATPase pH: -2; TIM10 inh: 18; tim10-1 confirm: 5

Results for CC1(C)SC(=S)N(NC(=O)Nc2ccccc2)C1N(O)C(=O)Nc1cccc2ccccc12 (stereo not drawn) ?
SKKanGAS inh: 39; PfHsp90 set2: -6; tim23-1 inh: 31; tim10-1 inh: 42*; V-ATPase pH: -2; TIM10 inh: 14; tim10-1 confirm: 24

How did c1cncc(-c2nc(NCc3ccco3)c3ccccc3n2)c1 do in these assays?
SKKanGAS inh: -6; PfHsp90 set2: -22; tim23-1 inh: 30; tim10-1 inh: 41*; V-ATPase pH: 5; TIM10 inh: 16; tim10-1 confirm: 37*
